From PubChem BioAssay
Tb PFK inh: qHTS Assay to Find Inhibitors of T. brucei phosphofructokinase; AID 485367, 2010; 330,000 compounds, 0.17% hits; ATP-dependent 6-phosphofructokinase (Trypanosoma brucei brucei), O15648; T. brucei PFK, ADP-Glo luminescence; Potency, µM (series often up to 57.5 µM), without a hit: at the highest dose activity, negative = inhibition, actives largely listed as inhibitors;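 note: 0% = uninhibited 1x PFK enzyme wells and -100% = no-enzyme wells; nearly all actives have a fitted effect of over 60% in size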
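ADP-Glo luminescence quantified ADP after 45 min at room temperature, with 1.25 nM T. brucei PFK, 0.1 mM ATP and 0.5 mM fructose-6-phosphate in pH 8.0 TEA buffer. qHTS titrations up to 57 µM; curves classified by quality.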
TDP1 inh: qHTS Assay for Inhibitors of Tyrosyl-DNA Phosphodiesterase (TDP1); Tyrosyl-DNA phosphodiesterase 1 (Homo sapiens), Q9NUW8; recombinant TDP1, AlphaScreen DNA substrate cleavage; Potency, µM (top dose mostly 130 µM), inactives show at the highest dose activity change, negative = inhibition, hits mostly inhibitors; 350,000 compounds, 0.28% hits; AID 485290, 2010; note: % is set by controls: 0 for no effect and ±100 for the full control effect; nearly all actives have a fitted effect of over 40% in size
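AlphaScreen read-out: signal falls as enzyme removes the 3' tyrosine-FITC from a 5'-biotinylated DNA oligo (15 nM, 5 min, RT). Enzyme was E. coli-made recombinant Tdp1 at 1 nM, exposed to compound for 15 min beforehand; beads 10 ug/ml, 10 min.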
Pin1 inh: qHTS Assay to Find Inhibitors of Pin1 | Pin1 FP peptide displacement, HiFluor488, 10 min | Potency, µM (series often up to 115 µM), for inactives: at the top dose activity, negative = inhibition, usual class: inhibitors | 390,000 compounds, 0.009% hits; active = well fitted inhibition curve with a large enough effect in the polarisation, with a control signal flat, not every such curve was filed as active; inconclusive = small, poorly fitted or top-dose-only effect, or effect the other way, or a change in a side signal; inactive = no such curve, though single readings can be large or run the other way; the % refers to the polarisation; note: % is set by controls: 0 for no effect and ±100 for the full control effect
Target sequence (Q13526 whole entry, looked up): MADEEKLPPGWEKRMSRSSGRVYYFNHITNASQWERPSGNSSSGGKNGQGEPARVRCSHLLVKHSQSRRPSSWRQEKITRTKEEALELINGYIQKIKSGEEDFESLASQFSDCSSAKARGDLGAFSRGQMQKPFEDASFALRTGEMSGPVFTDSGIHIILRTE
VDR inhibitor: Inhibitors of the vitamin D receptor (VDR): qHTS | 400,000 compounds, 0.93% hits | Vitamin D3 receptor (Homo sapiens), P11473 | VDR-SRC2-3 peptide fluorescence polarization, 2 h | Potency, µM, without a hit: max response, negative = inhibition, hits mostly inhibitors; note: % is set by controls: 0 for no effect and ±100 for the full control effect
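Two reagent solutions held at 4 deg C in the dark were dispensed, compounds pinned at 23 nl, and the mixture incubated 2 h at room temperature. Read-out: fluorescence polarization of VDR–SRC2-3 peptide binding.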
PLK1 PBD inh: qHTS for Inhibitors of PLK1-PDB (polo-like kinase 1 - polo-box domain): Primary Screen | Serine/threonine-protein kinase PLK1 (Homo sapiens), P53350 | Potency, µM, inactives show max response, negative = inhibition, most hits filed as inhibitors | Plk1 PBD binding of FITC phosphopeptide, fluorescence polarization | 360,000 compounds, 2.8% hits; note: series mostly up to about 57 µM; % is set by controls: 0 for no effect and ±100 for the full control effect; nearly all actives have a fitted effect of over 65% in size
Target sequence (P53350 whole entry, looked up, the tested form may be a part): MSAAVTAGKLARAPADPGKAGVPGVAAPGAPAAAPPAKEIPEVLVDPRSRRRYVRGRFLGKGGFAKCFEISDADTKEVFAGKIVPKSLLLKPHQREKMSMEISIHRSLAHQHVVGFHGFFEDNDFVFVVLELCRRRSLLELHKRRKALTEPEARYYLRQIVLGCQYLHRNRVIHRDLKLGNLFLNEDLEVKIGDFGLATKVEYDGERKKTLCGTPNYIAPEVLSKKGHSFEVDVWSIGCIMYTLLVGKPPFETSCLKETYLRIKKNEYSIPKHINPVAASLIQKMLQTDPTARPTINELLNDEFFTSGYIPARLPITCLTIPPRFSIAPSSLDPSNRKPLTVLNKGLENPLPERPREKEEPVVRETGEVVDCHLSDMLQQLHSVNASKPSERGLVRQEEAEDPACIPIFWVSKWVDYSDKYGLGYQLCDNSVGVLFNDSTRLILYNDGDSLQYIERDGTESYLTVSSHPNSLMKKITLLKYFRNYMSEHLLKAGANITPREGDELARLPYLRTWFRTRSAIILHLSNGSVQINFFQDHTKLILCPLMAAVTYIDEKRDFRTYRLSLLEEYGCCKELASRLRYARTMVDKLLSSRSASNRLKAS
ASM inhibitor: Inhibitors of Secretory Acid Sphingomyelinase (S-ASM): qHTS; Sphingomyelin phosphodiesterase (Homo sapiens), P17405; placental ASM, HMU-PC fluorogenic substrate, 60 min; Potency, µM (series often up to 57.5 µM), inactives show at the top dose activity change, negative = inhibition, hits mostly inhibitors; 340,000 compounds, 0.006% hits; AID 504937, 2011
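Human placenta-derived ASM enzyme was preincubated with compound for 10 minutes at room temperature, then given fluorogenic substrate HMU-PC0 (9 uM final) for 60 minutes at 37 °C; a pH 10 stop preceded fluorescence reading at Ex 386/Em 447 nm.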
Active calls of the source: *; i = inactive; ? = inconclusive; nt = no result given; [ ] = dose if it differs, or a comment. Most compounds without a hit are left out; they make up all but 3.1% or so of the library. Unless noted, calls come from the whole dose curve; as a rule, active = well fitted curve in the direction sought with a large enough effect; inconclusive = small, poorly fitted or top-dose-only effect, or another doubt; inactive = no such curve, though single readings can be large; an effect the other way counts as inactive or inconclusive. Potency is the fitted concentration of half-maximal effect.

SMILES | Tb PFK inh | TDP1 inh | Pin1 inh | VDR inhibitor | PLK1 PBD inh | ASM inhibitor
CCc1ccc(NC(=O)c2cccc(N3CCCS3(=O)=O)c2)cc1 | nt | 3% | -11% | 5% | nt | nt
c1ccc(CNc2oc(-c3ccccc3)nc2-c2ccccc2)cc1 | nt | 4% | nt | 14µM* | nt | nt
CCOC(=O)c1cc(-c2ccc(F)cc2)n(CCC(=O)Nc2nc3ccc(OC)cc3s2)c1C | nt | 9% | -3% | -2% | nt | nt
COc1ccccc1S(=O)Cc1ccc(C(=O)NCc2ccccc2Cl)o1 (stereo not drawn) | -2% | 4% | -11% | ? | 27µM* | 2%
CN(C)C(=O)c1ccc(-c2cc(-n3ccnc3)ncn2)cc1 | nt | nt | nt | -4% | nt | nt
Cc1cccc(NC(=O)c2ccc(CNS(=O)(=O)c3ccc4c(c3)C(C)(C)C(=O)N4C)cc2)c1 | nt | -5% | ? | 2% | nt | nt
COc1cccc(N2CCN(c3ncc4c(n3)CCN(Cc3ccc(Br)cc3)C4)CC2)c1 | nt | 6% | 26% | 11% | nt | nt
C[C@@H]1CCC2[C@](C)(CO)C(O)CC[C@@]2(C)[C@@]12CC[C@](CO)(CCO)O2 (stereo partly drawn) | nt | 2% | nt | 9% | nt | nt
COC1=C(N)C(=O)c2nc(-c3nc(C(=O)O)c(C)c(-c4ccc(OC)c(OC)c4O)c3N)ccc2C1=O | ? | -3% | ? | 14µM* | -26% | 2%
Cc1nc2ncnn2c(C)c1CCC(=O)NCCc1ccccc1 | -3% | 7% | 1% | -12% | 24µM* | 4%
S=c1nc2[nH]c3ccccc3c2n[nH]1 | nt | nt | -7% | ? | 3.8µM* | 0%
O=C1CCCC2=C1C1(CCCC1)N=C(Nc1nc3ccccc3n1Cc1ccccc1)N2 | nt | 1% | 6% | nt | nt | nt
Cc1ccc(S(=O)(=O)Nc2nc3ccccc3nc2Nc2cccc(S(=O)(=O)N3CCCC3)c2)cc1 | 0% | -8% | ? | 13% | 27µM* | 299%
O=C(/C=C/c1ccc(Br)o1)Nc1nccs1 | -5% | nt | ? | -9% | 21µM* | -2%
CC12CCC(C/C1=N\N=C1\NC(=O)/C(=C\c3ccc(Cl)cc3)S1)C2(C)C (stereo not drawn) | 1% | 3% | 1% | ? | 24µM* | -26%
O=C(O)c1ccc2ncsc2c1 | ? | 45µM* | -5% | 16% | ? | -3%
CCCCC/C=C\C[C@@H](O)/C=C/C=C\CCC(=O)O | nt | 2% | nt | 2% | nt | nt
NC(=O)c1ccccc1NC(=S)NC(=O)CCc1ccccc1 | 1% | -5% | -10% | ? | 15µM* | 11%
Cc1nn(CC(O)c2ccccc2)c(C)c1Br (stereo not drawn) | -3% | 0% | ? | 25% | 0% | -1%
Cc1ccc2sc(NNC(=O)c3cc(=O)c4ccccc4o3)nc2c1C | -25% | nt | 26% | 7.9µM* | -16% | -19%
COc1ccc(OC)c2cc3ccccc3cc12 | nt | nt | nt | ? | 2.7µM* | 12%
O=C(CN1C(=O)S/C(=C\c2ccc(Cl)cc2)C1=O)NC1C=CS(=O)(=O)C1 (stereo not drawn) | -1% | -5% | 1% | ? | 19µM* | -2%
COCCCn1c(SCC(=O)N2CCOCC2)nnc1-c1ccco1 | 3% | nt | ? | 13% | 6% | -2%
CCC(=O)Nc1ccccc1Oc1ccccc1 | -1% | 1% | ? | -23% | 24µM* | 3%
Cc1ccc(CNC(=O)Cn2ccn(-c3cc(C)cc(C)c3)c(=O)c2=O)cc1 | nt | 3% | 6% | 3% | nt | nt
SMILES | Tb PFK inh | TDP1 inh | Pin1 inh | VDR inhibitor | PLK1 PBD inh | ASM inhibitor
CCSc1nnc(-c2sc3nnc(-c4ccccc4)c(-c4ccccc4)c3c2N)o1 | -2% | -6% | ? | 20% | 15µM* | -6%
Clc1ccc(Cl)c(-c2nn3c(Cn4cnc5ccccc54)nnc3s2)c1 | nt | nt | -1% | -1% | -11% | -3%
CC(=O)c1ccc(S(=O)(=O)NCC(=O)NC(c2nc3ccccc3[nH]2)C(C)C)cc1 (stereo not drawn) | 1% | 0% | 2% | ? | 19µM* | 14%
CCOC(=O)C1CCC(CN(Cc2c(Cl)cccc2Cl)S(=O)(=O)c2ccc(F)c(C)c2)CC1 (stereo not drawn) | nt | 5% | 0% | 9% | nt | nt
Cc1cc(NC(=O)CSc2nnc(-c3ccccc3)n2Cc2ccco2)no1 | -3% | 6% | 2% | 0% | 0% | -1%
COc1cc2c(s1)c1cnn(Cc3ccccc3F)c(=O)c1n2C | nt | 0% | ? | nt | nt | nt
CC(=O)N1CCN(C(=O)CSc2ncnc3sc(C)c(C)c23)CC1 | -2% | 1% | -7% | -8% | 30µM* | 4%
O=C1Cc2cc(S(=O)(=O)N3CCN(c4ccc(Br)cc4)CC3)ccc2N1 | nt | nt | 48%[230 µM] | nt | nt | nt
CC(C)(C)OC(=O)N[C@@H](CC(=O)OCc1ccccc1)C(=O)O | -6% | -2% | 3% | -5% | 27µM* | 0%
CN(C)CCNC(=O)c1ccc2c(=O)n(Cc3ccc(Cl)cc3)c(=S)[nH]c2c1 | 3% | nt | 4% | -13% | -29% | -9%
COc1ccccc1NC(=O)CSc1n[nH]c(-c2ccco2)n1 | nt | nt | 0% | ? | 27µM* | 4%
Clc1ccc(OCCN2CCCCC2)cc1Cl | -17% | -6% | 2% | -14% | -3% | -2%
CC(CCc1ccccc1)NC(=O)Cc1ccc([N+](=O)[O-])cc1 (stereo not drawn) | -4% | 4% | -5% | ? | 30µM* | 1%
c1nc(NCCN2CCOCC2)c2cc(-c3ccoc3)ccc2n1 | nt | nt | nt | 45µM* | nt | nt
CC(=O)n1cc(Nc2ccc([N+](=O)[O-])cc2)c2ccccc21 | -5% | 8% | 22% | -4% | -14% | 0%
Cc1ccc(Sc2ccccc2CN(C)C)c(N)c1 | nt | 20% | nt | 1% | nt | nt
COc1ccc(S(=O)(=O)Nc2cccc(S(=O)(=O)N3CCCCC3)c2)cc1 | 10% | 2% | 6% | 0% | 4% | -3%
Cc1c(NC(=O)C(C)OC(=O)/C=C/c2ccco2)c(=O)n(-c2ccccc2)n1C (stereo not drawn) | -20% | ? | -8% | ? | 27µM* | 3%
S=C(NCCCNc1ccc(Br)cn1)NCCCc1cnc[nH]1 | nt | nt | -2% | nt | nt | nt
